Bioassay records (PubChem BioAssay)
Shiga toxin inh: blocks Shiga toxin action in Vero cells | Vero cells, Shiga toxin protein synthesis inhibition reporter | inhibition, % at 38.7 µM | 9.2% of 290,000 active | AID 2315; in the data active = inhibition mostly above about 28%, no sharp cut-off; inactive = mostly below about 43%
Pf growth 96h: P. falciparum growth inhibition at 96 hour, primary screen for plastid delayed-death inhibitors. P. falciparum luciferase reporter growth, 96 h. Potency, µM (series often up to 28.7 µM), hits mostly inhibitors. 6.9% of 320,000 active
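Two parasite generations (96 h, 37 C, 5% CO2) of compound exposure in infected erythrocytes (0.05% parasitemia, 2% hematocrit). Luciferase-reporter P. falciparum; decreased luminescence indicates inhibited growth, aimed at apicoplast-acting delayed death.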
Pf growth 48h: inhibits P. falciparum growth in the first generation, 48 h; 5.9% of 310,000 active; P. falciparum luciferase growth in erythrocytes, 48 h; Potency, µM (top dose mostly 28.7 µM), usual class: inhibitors
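Erythrocytes infected with P. falciparum carrying an integrated firefly luciferase reporter (2% hematocrit, 0.1% parasitemia final) were exposed to compounds in RPMI 1640 with 0.5% Albumax at 37 C, 5% CO2. Growth inhibition was scored as reduced luminescence.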
CHX counter: counter-screen hit for Shiga toxin inhibitors, cycloheximide | cell reporter, cycloheximide protein synthesis inhibition counterscreen | max response, % | 12% of 300,000 active; in the data active = max response mostly above about 13%, no sharp cut-off; inactive = mostly below about 14%; also: read at 38.3 µM for the half of the compounds with a filed dose
SARS PLpro yeast: SARS-CoV PLP inhibition in yeast; S. cerevisiae expressing SARS-CoV PLpro, growth rescue; AID 485353; 0.19% of 330,000 active; Potency, µM (highest dose often 32.9 µM), actives largely listed as activators; calls by dose curve; also: nearly all actives have a fitted effect of over 55% in size
AMA1 RON2 block: AMA1-RON2 (P. falciparum) interaction inhibition | AlphaScreen AMA1-biotinylated RON2 peptide binding | 0.2% of 360,000 active | Potency, µM (top dose mostly 58.2 µM), hits mostly inhibitors | AID 720542; also: nearly all actives have a fitted effect of over 45% in size
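AMA1 (3D7) with his tag at 25 nM final met compounds first, then biotinylated RON2 peptide at 25 nM; detection used donor plus acceptor beads, 10 µg/mL apiece, read by AlphaScreen after 30 min at room temperature.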
A number is an active result; [ ] = another dose, or the depositor's remark. An excerpt weighted towards active compounds, which were near 19% of everything screened. Unless noted, calls follow the shape of the dose curve; as a rule, active = well fitted curve in the direction sought with a large enough effect; inconclusive = small, poorly fitted or top-dose-only effect, or another doubt; inactive = no such curve, though single readings can be large; an effect the other way counts as inactive or inconclusive.

O=C(OCc1cccc2ccccc12)c1ccc2c(=O)[nH]c(CN3CCOCC3)nc2c1 was read as Shiga toxin inh inactive, Pf growth 96h inconclusive, Pf growth 48h inactive, CHX counter inactive, SARS PLpro yeast inactive and AMA1 RON2 block inactive.
`CC(C)CCNC(=O)CN(C(=O)CCC(=O)Nc1ccccn1)c1ccc2c(c1)OCO2` gave Shiga toxin inh inactive, Pf growth 96h inactive, Pf growth 48h inactive, CHX counter inactive, SARS PLpro yeast inactive and AMA1 RON2 block inactive.
Screening COc1ccc(CNC(=O)COC(=O)CC2CC3CCC2C3)cc1OC (configuration not stated) returned Shiga toxin inh inactive, Pf growth 96h inactive, Pf growth 48h inactive, CHX counter inactive, SARS PLpro yeast inactive and AMA1 RON2 block inactive.
`O=C(Nc1cccc(C(F)(F)F)c1)C1CCCN(c2ncccn2)C1` (configuration not stated) gave Shiga toxin inh inactive, Pf growth 96h inactive[5.75 µM], Pf growth 48h inactive, CHX counter inactive, SARS PLpro yeast inactive and AMA1 RON2 block inactive.
`COC(=O)[C@@]1(Sc2ccccc2)CC(=O)N[C@@H]1c1ccccc1` gave AMA1 RON2 block inactive.
S=C(Nc1ccc(Br)cc1Cl)N1CCCC1 was read as Shiga toxin inh inactive, Pf growth 96h 2.08µM, Pf growth 48h inactive, CHX counter inactive, SARS PLpro yeast inactive and AMA1 RON2 block inactive.
Screening COc1ccc(C(C(=O)NC2CCCC2)N(C(=O)c2ccoc2C)c2ccc(C)cc2)cc1 (configuration not stated) returned Shiga toxin inh inactive, Pf growth 96h inconclusive, Pf growth 48h 10.4µM, CHX counter inactive, SARS PLpro yeast inactive and AMA1 RON2 block inactive.
CC1CC(C)(C)CC2(C1)NC(=O)N(CC(=O)N1CCN(S(=O)(=O)c3cccs3)CC1)C2=O (configuration not stated) was read as Pf growth 96h inconclusive, Pf growth 48h 9.28µM, SARS PLpro yeast inactive and AMA1 RON2 block inactive.
Screening Cc1ccccc1-c1nnc(CN2CCC(C)CC2)o1 returned Shiga toxin inh 71, Pf growth 96h inactive, CHX counter 27, SARS PLpro yeast inactive and AMA1 RON2 block inactive.
For O=C(C1=C[C@H](c2ccc3c(c2)OCO3)C[C@H](OCCCCO)O1)N1CCN(Cc2ccccc2)CC1 the results were Shiga toxin inh inactive, Pf growth 96h 13µM, Pf growth 48h inconclusive, CHX counter inactive, SARS PLpro yeast inactive and AMA1 RON2 block inactive.
For COc1ccc(C2=NOC(C(=O)NC3CCCCC3)C2)cc1OC (configuration not stated) the results were Shiga toxin inh inactive, Pf growth 96h inactive, Pf growth 48h inactive, CHX counter inactive, SARS PLpro yeast inactive and AMA1 RON2 block inactive.
For CC(=O)NC1=NN(C(C)=O)C(c2ccc(C(C)C)cc2)S1 (configuration not stated) the results were Shiga toxin inh inactive, Pf growth 96h inactive, Pf growth 48h inactive, CHX counter 15.6, SARS PLpro yeast inactive and AMA1 RON2 block inactive.
`C/C(=N\NC(=O)c1ccccc1F)c1ccc2c(c1)Nc1ccccc1S2` gave Shiga toxin inh 65, Pf growth 96h inconclusive, Pf growth 48h inactive, CHX counter 34, SARS PLpro yeast inactive and AMA1 RON2 block inactive.
For Cc1ccc(NN=C2c3ccccc3-c3ccccc32)cc1 the results were Shiga toxin inh 70, Pf growth 96h inactive, Pf growth 48h inactive, CHX counter 48, SARS PLpro yeast inactive and AMA1 RON2 block inactive.
`COC(=O)c1nc(NC(=S)NC(=O)c2cccs2)sc1C` gave Shiga toxin inh 51.1, Pf growth 96h inconclusive, Pf growth 48h inactive, CHX counter 22.8, SARS PLpro yeast inactive and AMA1 RON2 block inactive.
Screening O=c1c(-c2ccco2)nc2ccccc2n1C(c1ccccn1)c1nc2ccccc2[nH]1 (configuration not stated) returned AMA1 RON2 block inactive.
`Cc1ccc(-n2nnnc2SC(C)C(=O)Nc2ccccc2-c2ccccc2)cc1` (configuration not stated) gave Shiga toxin inh inactive, Pf growth 96h 9.3µM, Pf growth 48h inconclusive, CHX counter inactive, SARS PLpro yeast inconclusive and AMA1 RON2 block inactive.
For CCCc1cc(C(=O)Nc2cccc(-c3nn[nH]n3)c2)sc1C the results were AMA1 RON2 block inactive.
`Cc1ccc2nc(CCc3nc4ccc(C)cc4[nH]3)[nH]c2c1` gave Shiga toxin inh inactive, Pf growth 96h inactive, Pf growth 48h inactive, CHX counter inactive, SARS PLpro yeast inactive and AMA1 RON2 block inactive.
Screening Cc1ccc(/C=C2\SC(=S)N(CCCC(=O)N3CCOCC3)C2=O)cc1 returned Shiga toxin inh inactive, Pf growth 96h inactive, Pf growth 48h 13µM, CHX counter inactive, SARS PLpro yeast inactive and AMA1 RON2 block inactive.
`Cc1ccc2c(c1)N(CC(=O)N1CCCC1)C(=O)C(C)O2` (configuration not stated) gave Shiga toxin inh inactive, Pf growth 96h inconclusive, Pf growth 48h inconclusive, CHX counter inactive, SARS PLpro yeast inactive and AMA1 RON2 block inactive.
For COc1ccccc1CNc1ncnc2cc(Cl)ccc12 the results were Shiga toxin inh inactive, Pf growth 96h inactive, Pf growth 48h inactive, CHX counter inactive, SARS PLpro yeast inactive and AMA1 RON2 block inactive.
Screening O=C(C1=C[C@@H](c2ccc(Br)cc2)C[C@@H](OCCCCO)O1)N1CCN(Cc2ccccc2)CC1 returned Shiga toxin inh inactive, Pf growth 96h 12µM, Pf growth 48h 8.3µM, CHX counter inactive, SARS PLpro yeast inactive and AMA1 RON2 block inactive.
`O=C(NNC(=S)NC1CCCCC1)c1ccc(Cl)s1` gave Shiga toxin inh inactive, Pf growth 96h inactive, Pf growth 48h inactive, CHX counter 21.0, SARS PLpro yeast inactive and AMA1 RON2 block inactive.
`CC(C)N(CCO)C(=O)CCc1nnc(CCCc2ccccc2)o1` gave Shiga toxin inh 63, Pf growth 96h inactive, Pf growth 48h inactive, CHX counter 39, SARS PLpro yeast inactive and AMA1 RON2 block inactive.
`Cc1ccc(CN2CCN(CCCn3cccn3)CC2CCO)cc1` (configuration not stated) gave Shiga toxin inh inactive, Pf growth 96h inactive, Pf growth 48h inactive, CHX counter inactive, SARS PLpro yeast inactive and AMA1 RON2 block inactive.
Screening CCOC(=O)c1ccc(N(CC(=O)NC2CCCC2)C(=O)CNC(=O)c2ccco2)cc1 returned Shiga toxin inh inactive, Pf growth 96h inactive, Pf growth 48h 9.3µM, CHX counter inactive, SARS PLpro yeast inactive and AMA1 RON2 block inactive.
For Cc1ccccc1-n1c(-c2ccc(Cl)cc2)cnc1SCC(=O)NC1CCS(=O)(=O)C1 (configuration not stated) the results were Shiga toxin inh inactive, Pf growth 96h inconclusive, Pf growth 48h inconclusive, CHX counter inactive, SARS PLpro yeast inactive and AMA1 RON2 block inactive.
Screening CCCCN(C)S(=O)(=O)c1cc(Br)cc2c1N(C(=O)C1CC1)CC2 returned Shiga toxin inh inactive, Pf growth 96h inconclusive, Pf growth 48h 4.7µM, CHX counter inactive, SARS PLpro yeast inactive and AMA1 RON2 block inactive.
`O=C(c1ccco1)N(Cc1ccco1)c1ccc(O)cc1` gave Shiga toxin inh inactive, Pf growth 96h 9.3µM, Pf growth 48h inconclusive, CHX counter inactive, SARS PLpro yeast inactive and AMA1 RON2 block inactive.
Screening CCCCN(C(=O)c1ccc(OC)c([N+](=O)[O-])c1)c1c(N)n(CCC)c(=O)[nH]c1=O returned Shiga toxin inh inactive, Pf growth 96h inactive, Pf growth 48h inactive, CHX counter inactive, SARS PLpro yeast inactive and AMA1 RON2 block inactive.
NS(=O)(=O)c1ccc(N/N=C/C=C/c2ccccc2[N+](=O)[O-])cc1 was read as Shiga toxin inh 80, Pf growth 96h inactive, Pf growth 48h inactive, CHX counter 37, SARS PLpro yeast inactive and AMA1 RON2 block inactive.
